Screening data from PubChem.
Hits are enriched below; roughly 4.1% of the tested compounds scored in any of these assays.
MRP1 act = MRP-1 activation | H69AR cells + doxorubicin, viability rescue, CellTiter-Glo | viability increase, % at 10 µM | 0.61% of 140,000 active;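 active means viability gain under doxorubicin at or above a set limit, the compound median plus 3 SD, cut at about 4.7% in these data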;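 further: MRP-1 overexpressing cells given doxorubicin 25 µM after compound pretreatment; 18-22 h compound pretreatment then 72 h with doxorubicin before readout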
Cav32 inh = inhibitors of human Cav3.2 T-type calcium channel. O95180. Cav3.2-expressing cells, Fluo-4 calcium fluorescence FDSS; active compounds read low. B-score at 10 µM. 4% of 100,000 active. AID 449739;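 active means single-dose well whose peak fluorescence ratio is a statistical outlier from its plate by either plate-standardised score or position-corrected B-score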
Mac1 fbg enh = increases human CD11b/CD18 adhesion to fibrinogen; P05107+P11215; K562 CD11b/CD18 adhesion to fibrinogen, ATPlite luminescence; activation, % at 10 µM; 0.07% of 93,000 active; AID 1499;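 active means 10 µM primary screen giving 50% or more activity, confirmed by 40% or more on retest at that dose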
PTK2B oligo ant = blocks oligomerization of human Pyk2 in cells. Q14289. Q293 cells, Pyk2 FERM NanoBiT luminescence; active compounds read low. z-score (the deposit names both 25 µM and 10 µM). 0.83% of 99,000 active;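 active means Z-score of -3 or lower, scaled per plate to the spread of control and sample wells; inactive means z-score above -3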;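 further: negative z-score means lost luminescence so less FERM oligomerization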
Target sequence (Q14289 whole entry, looked up): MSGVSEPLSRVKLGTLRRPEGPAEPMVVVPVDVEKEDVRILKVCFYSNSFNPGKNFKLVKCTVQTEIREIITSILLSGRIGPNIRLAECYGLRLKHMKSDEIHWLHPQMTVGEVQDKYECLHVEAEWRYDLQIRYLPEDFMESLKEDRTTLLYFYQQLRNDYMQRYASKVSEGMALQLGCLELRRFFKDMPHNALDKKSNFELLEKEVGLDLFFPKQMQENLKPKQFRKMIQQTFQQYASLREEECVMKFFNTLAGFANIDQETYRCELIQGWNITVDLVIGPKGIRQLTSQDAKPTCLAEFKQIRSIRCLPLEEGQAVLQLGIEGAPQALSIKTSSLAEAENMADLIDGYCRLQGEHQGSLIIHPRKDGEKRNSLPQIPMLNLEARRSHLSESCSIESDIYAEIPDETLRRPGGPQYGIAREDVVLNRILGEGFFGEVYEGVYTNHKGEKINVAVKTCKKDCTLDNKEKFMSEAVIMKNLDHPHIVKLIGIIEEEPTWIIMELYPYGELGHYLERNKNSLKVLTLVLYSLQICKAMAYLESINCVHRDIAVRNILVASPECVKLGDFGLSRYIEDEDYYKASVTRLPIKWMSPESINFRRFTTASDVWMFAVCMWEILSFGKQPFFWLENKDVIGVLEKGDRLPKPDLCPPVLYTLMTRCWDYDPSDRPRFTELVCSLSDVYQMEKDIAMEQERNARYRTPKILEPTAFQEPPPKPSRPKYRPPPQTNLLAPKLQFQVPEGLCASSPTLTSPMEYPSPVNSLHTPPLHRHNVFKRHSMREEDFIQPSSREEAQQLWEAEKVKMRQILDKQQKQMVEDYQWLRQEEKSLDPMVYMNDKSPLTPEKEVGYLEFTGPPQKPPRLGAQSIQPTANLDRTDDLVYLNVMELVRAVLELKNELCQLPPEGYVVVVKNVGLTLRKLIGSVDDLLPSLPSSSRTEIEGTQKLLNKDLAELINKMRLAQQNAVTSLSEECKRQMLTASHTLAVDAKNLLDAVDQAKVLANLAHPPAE
MRP resist rev = compounds reversing MRP-mediated drug resistance | H69AR cells + 2 uM doxorubicin, CellTiter-Glo, 72 h | differential viability (reversal), % at 10 µM | 0.04% of 85,000 active | AID 602;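 active means viability drop by adding the cancer drug above about 55%, with treated viability meeting a 40% cutoff, limit read from the data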;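 further: larger differential means the compound sensitizes cells more to doxorubicin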
Mac1 fbg inh = blocks human CD11b/CD18 adhesion to fibrinogen; inhibition, % at 10 µM; K562 CD11b/CD18 adhesion to fibrinogen, ATPlite luminescence; Mn2+ added to activate the integrin; 0.54% of 93,000 active; P05107+P11215;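 active means primary inhibition of 50% or more at 10 µM, then 40% or more on retest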
Of the large screens only hits and unclear results are named; the others gave an inactive call.

CCN1C(=O)/C(=C/c2nc3ccccc3c(=O)n2-c2ccccc2)c2ccccc21	PTK2B oligo ant -3.2 (no result: MRP resist rev)
COc1ccc(C(c2nnnn2C(C)(C)C)N2CCN(c3nc4ccccc4s3)CC2)cc1OC (stereo unspecified)	Cav32 inh -4
Cc1ccc(C)n1CCN1CCN(C(=O)c2ccco2)CC1	none
CC/C(=N\n1nnnc1Nc1ccccc1)c1ccccc1	Cav32 inh -5.73 (no result: Mac1 fbg enh, Mac1 fbg inh)
Cc1cc(F)ccc1S(=O)(=O)Nc1ccccc1C(=O)Nc1ccccc1N1CCOCC1	Cav32 inh -5.95 (no result: Mac1 fbg enh, Mac1 fbg inh)
COc1ccc(N(CC(=O)NCCSc2ccccn2)S(C)(=O)=O)cc1Cl	none
O=C(O)CCCCCNCc1ccncc1	none (no result: MRP resist rev)
COc1ccc2c(c1)c(CC(=O)Nc1ccc(C)cc1)c(C)n2C(=O)c1ccc(Cl)cc1	Cav32 inh -3.9 (no result: MRP resist rev)
CC1(C)NC(C)(C)c2nonc2/C1=N\O	none
Cc1ccc(NC2=NCCCCC2)cc1	none
CN1C(=O)C2(C(C#N)=C(N)Oc3n[nH]c(-c4ccc(Cl)cc4)c32)c2ccccc21 (stereo unspecified)	PTK2B oligo ant -3.05
O=C(CSc1ncn(-c2ccccc2)n1)Nc1nc2c(s1)CCCC2	Cav32 inh -4.2
COc1ccc(C(c2nnnn2Cc2ccc(F)cc2)N2CCN(c3ccc(OC)cc3)CC2)cc1 (stereo unspecified)	none (no result: Cav32 inh)
COc1ccc(-n2c(N)c(C(=O)NCC3CCCO3)c3nc4ccccc4nc32)c(OC)c1 (stereo unspecified)	Cav32 inh -8.01
CS(=O)(=O)N(CC(=O)N1CCN(c2cccc(Cl)c2)CC1)c1cccc(F)c1	Cav32 inh -6.3
Cc1ccc(N(CC(=O)NCCSCc2ccco2)S(C)(=O)=O)cc1	none (no result: Mac1 fbg enh, Mac1 fbg inh)
CC(C)(C)c1ccc(C(=O)NNC(=O)Cc2cccc3ccccc23)cc1	Cav32 inh -4.17
CC(C)c1ccc(/C=N/n2nnnc2Nc2ccccc2)cc1	none
O=C(O)CCC(=O)Nc1nnc(C(F)(F)F)s1	none
COc1ccccc1NC(=O)c1csc(-n2nc(C)cc2C(F)(F)F)n1	none (no result: MRP resist rev)
O=C(O)C(Cc1ccccc1)N1C(=O)/C(=C/c2cccc3ccccc23)SC1=S (stereo unspecified)	Mac1 fbg inh 91 (no result: PTK2B oligo ant, MRP resist rev)
C=CCc1ccc(OCCOCCOc2ccc(C)cc2[N+](=O)[O-])c(OC)c1	Cav32 inh -5.5 (no result: Mac1 fbg enh, MRP resist rev, Mac1 fbg inh)
CCC1Sc2ccccc2N(CC(=O)NCc2ccc3c(c2)OCO3)C1=O (stereo unspecified)	none
Cc1ccc(C=Nc2ccc(N(C)C)cc2)o1	MRP resist rev 65
CS(=O)(=O)N(CC(=O)NCCSC1CCCCC1)c1cccc(F)c1	none (no result: Cav32 inh, Mac1 fbg enh, PTK2B oligo ant, MRP resist rev, Mac1 fbg inh)
C/C(=N\NC(=O)C1COc2ccccc2O1)c1cccs1 (stereo unspecified)	none
CCCn1c(C2CC(=O)N(c3ccc(C)cc3)C2)nc2ccccc21 (stereo unspecified)	none (no result: Mac1 fbg enh, Mac1 fbg inh)
COc1ccc(S(=O)(=O)N2CCN(CC(=O)Nc3ccc(C)c(F)c3)CC2)cc1	Cav32 inh -4.2
CC(C)CCC1CC(CSC(=N)N)OC1=O (stereo unspecified)	MRP1 act 5.1
COc1ccccc1N1CCN(C(=O)c2ccc3nc(-c4ccco4)c(-c4ccco4)nc3c2)CC1	Cav32 inh -6.2 (no result: Mac1 fbg enh, Mac1 fbg inh)
CCOC(=O)Cn1nnnc1C(C(C)C)N(Cc1cccs1)Cc1cc2cc(C)ccc2[nH]c1=O (stereo unspecified)	none
O=[N+]([O-])c1cccc(NC(=S)NCCc2ccccc2)c1	Mac1 fbg inh 104.1 (no result: Cav32 inh, PTK2B oligo ant, MRP resist rev)
c1cn(CCCNc2ncnc3nc[nH]c23)cn1	none (no result: Cav32 inh, PTK2B oligo ant)
COc1ccc(OC)c(-c2csc(NC(=O)C3c4ccccc4Oc4ccccc43)n2)c1	MRP1 act 9.4 (no result: Cav32 inh, PTK2B oligo ant, MRP resist rev)
Cc1ccc(S(=O)(=O)N(CC(=O)NCCSc2ccccn2)c2cc(C)cc(C)c2)cc1	Cav32 inh -6.4 (no result: MRP resist rev)
CC(=O)Nc1cc(C(=O)OCC(=O)c2ccc(Cl)cc2Cl)ccc1C	none (no result: Mac1 fbg enh, MRP resist rev, Mac1 fbg inh)
Cc1cc(N2CCC(C(=O)NC3CC3)CC2)nc(-c2ccccc2)n1	none
CC1CCCc2sc3nc(N4CCN(CCO)CC4)n4ncnc4c3c21 (stereo unspecified)	none
COc1ccc(-c2noc(CCC(N)=O)n2)cc1OC	none
O=C(c1ccc(C#CC2(O)CCCCC2)cc1)N1CCN(C(c2ccccc2)c2ccccc2)CC1	Cav32 inh -5.1
CC(C)[C@H](NC(=O)c1ccccc1)C(=O)OCC(=O)/C=C1/N(C)c2ccccc2C1(C)C	MRP1 act 4.8 (no result: Cav32 inh, Mac1 fbg enh, PTK2B oligo ant, MRP resist rev, Mac1 fbg inh)
Cc1ccc(C)c(NC(=O)c2cc(-c3ccccc3)nn2-c2ccccc2)c1	none (no result: Cav32 inh, PTK2B oligo ant, MRP resist rev)
Cc1cccc(Nc2nc(N3CCCC3)nc(N3CCCC3)n2)c1	none
CCn1c(SCC(=O)N2c3ccccc3CC2C)nnc1-c1ccco1 (stereo unspecified)	none (no result: MRP1 act, Mac1 fbg enh, Mac1 fbg inh)
Cc1nn(-c2ccccc2)c(N2CCCC2)c1/C=N/n1cnc2scc(-c3ccccc3)c2c1=O	Cav32 inh -5.6
COc1ccc(OC)c(NC(=O)COC(=O)c2c3c(nc4ccccc24)CCCC3)c1	PTK2B oligo ant -4.38 (no result: MRP resist rev)
Cc1c2cnn(CC(=O)N3CCN(c4ncccn4)CC3)c(=O)c2c(C)n1Cc1ccc(F)cc1	none (no result: Cav32 inh, PTK2B oligo ant)
COc1ccccc1N/C(=N/S(=O)(=O)c1ccc(C)cc1)c1ccc(Cl)cc1	Cav32 inh -3.8 (no result: Mac1 fbg enh, MRP resist rev, Mac1 fbg inh)
CCOCCCn1c(SCC(=O)NCc2ccco2)nc2c(sc3ccccc32)c1=O	Mac1 fbg inh 56
O=C(Nc1nc(-c2ccccc2)cs1)C1c2ccccc2Oc2ccccc21	Cav32 inh -5.2 (no result: MRP resist rev)
CC(C)(C)c1ccc(/C=N/NC(=O)Cc2c[nH]c3ccccc23)cc1	none (no result: MRP resist rev)
Cn1c(SCC(=O)Nc2nc3c(s2)CCCC3)nnc1-c1ccccc1	Cav32 inh -6.1
COc1cc(C(=O)Nc2nc(-c3cccs3)cs2)cc(OC)c1OC	PTK2B oligo ant -4.3
Cn1c(CNc2ccc(Cl)cc2)nnc1SCc1ccccc1	none
O=C(CSc1ccc(-c2ccccc2)nn1)NCc1ccco1	none (no result: Mac1 fbg enh, Mac1 fbg inh)
COc1ccc(NC(=O)COC(=O)c2c3c(nc4ccccc24)CCCC3)cc1	PTK2B oligo ant -4.52 (no result: Mac1 fbg enh, Mac1 fbg inh)
O=C(Nc1nc2ccc(Cl)cc2s1)c1ccc(N2CCCCC2)c([N+](=O)[O-])c1	none (no result: Cav32 inh, Mac1 fbg enh, PTK2B oligo ant, MRP resist rev, Mac1 fbg inh)
N#C/C(=C\c1ccc(N2CCCCC2)c([N+](=O)[O-])c1)c1nn(-c2ccccc2)c(N)c1C#N	none (no result: Cav32 inh, Mac1 fbg enh, PTK2B oligo ant, MRP resist rev, Mac1 fbg inh)
COc1ccc(C2C(C(=O)OCC(=O)NC(C)(C)C)CCC(=O)N2c2ccc(C)cc2)cc1OC (stereo unspecified)	MRP1 act 5.7 (no result: MRP resist rev)
O=C(CCl)c1ccc(Cc2ncc(C(F)(F)F)cc2Cl)s1	none (no result: MRP resist rev)
N#CC(c1ccc(Cl)cc1)c1ccc2c(C(F)(F)F)cc(C(F)(F)F)nc2n1 (stereo unspecified)	Mac1 fbg inh 88
